In PubChem BioAssay:
For some assays here: Measured potencies and affinities stand elsewhere. The source made the active and inactive calls. Unless noted, the rule behind the calls is not given here.

Legend:
[1] = antimalarial activity against Dd2 strain (AID 2302;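 active = growth inhibition above 50% at the single 2 µM test dose, taken to imply half-maximal potency below 2 µM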;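 note: 0% = DMSO untreated growth and 100% = chloroquine plus artemisinin killed control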); details: P. falciparum Dd2 in RBCs, LDH growth readout, 72 h; at 2 µM; stronger effect = higher value
[2] = HepG2 cytotoxicity, primary screen, cytotoxicity control for P. falciparum antimalarial project, cell-based, ATP luminescence (AID 2303;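 active = inhibition above 50%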;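 note: 0% = DMSO wells and 100% = digitonin-killed cells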); details: HepG2 viability, 24-48 h, at 10 µM, stronger effect = higher value
[3] = target: L-lactate dehydrogenase (Plasmodium falciparum (isolate CDC / Honduras)) (UniProt Q27743); test: PfLDH activity inhibition – cell lysate, 3D7 strain, counter-screen for P. falciparum growth inhibition project (AID 2304);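 note: 0% = vehicle and 100% = reference inhibitor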; details: P. falciparum 3D7 crude extract, LDH APAD/NBT absorbance; at 2 µM; stronger effect = higher value
[4] = inhibition of 3D7 malaria parasite growth – strain 3D7 (AID 2306);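 note: 0% = DMSO wells and 100% = chloroquine plus artemisinin control wells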; details: P. falciparum 3D7 erythrocytic growth, LDH absorbance, 72 h; at 2 µM; stronger effect = higher value
[5] = target: Calcium-dependent protein kinase 1 (Plasmodium falciparum (isolate 3D7)) (UniProt P62344); test: PfCDPK1 kinase inhibitors, biochemical, TCAMS library (AID 1159585; cut-off not given, nearly all actives have IC50 up to about 0.98 µM;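 note: inhibitors leave more ATP so luminescence rises with inhibition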); details: recombinant PfCDPK1, Kinase-Glo ATP depletion luminescence
[6] = target: Plasmodium falciparum protein kinase 6 (PK6, PF3D7_1337100) (UniProt Q8IDW1); test: PfPK6 kinase inhibitors, biochemical, TCAMS library (AID 1159586); details: recombinant PfPK6, Kinase-Glo ATP depletion luminescence
[7] = target: Protein kinase 7 (PK7), Plasmodium falciparum 3D7 (PF3D7_0213400) (UniProt Q7YTF7); test: inhibition of Plasmodium PK7 catalytic activity – biochemical, TCAMS antimalarial set, Kinase-Glo luminescence (AID 1159587); details: recombinant PfPK7, Kinase-Glo ATP depletion luminescence
[8] = target: Calcium-dependent protein kinase 4 (Plasmodium falciparum (isolate 3D7)) (UniProt Q8IBS5); test: PfCDPK4 kinase inhibitors, biochemical, TCAMS library (AID 1159588; cut-off not given, nearly all actives have IC50 up to about 0.91 µM); details: recombinant PfCDPK4, Kinase-Glo ATP depletion luminescence
Sequence of Calcium-dependent protein kinase 4 (Plasmodium falciparum (isolate 3D7)) (Q8IBS5 whole entry, looked up): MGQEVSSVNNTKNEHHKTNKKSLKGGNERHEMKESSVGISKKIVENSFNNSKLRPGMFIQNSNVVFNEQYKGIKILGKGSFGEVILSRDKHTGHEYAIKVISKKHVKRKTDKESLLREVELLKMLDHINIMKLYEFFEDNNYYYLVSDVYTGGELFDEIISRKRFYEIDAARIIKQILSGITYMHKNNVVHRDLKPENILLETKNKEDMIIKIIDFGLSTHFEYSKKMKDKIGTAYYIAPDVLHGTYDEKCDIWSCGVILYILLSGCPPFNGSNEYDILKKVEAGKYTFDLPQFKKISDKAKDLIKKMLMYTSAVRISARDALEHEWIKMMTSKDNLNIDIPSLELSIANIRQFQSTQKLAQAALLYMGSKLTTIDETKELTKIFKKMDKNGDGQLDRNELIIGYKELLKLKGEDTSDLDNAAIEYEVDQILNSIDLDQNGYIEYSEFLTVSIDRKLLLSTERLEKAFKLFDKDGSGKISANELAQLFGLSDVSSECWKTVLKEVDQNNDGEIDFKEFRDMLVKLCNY

Sequence of Plasmodium falciparum protein kinase 6 (PK6, PF3D7_1337100) (Q8IDW1 1-305): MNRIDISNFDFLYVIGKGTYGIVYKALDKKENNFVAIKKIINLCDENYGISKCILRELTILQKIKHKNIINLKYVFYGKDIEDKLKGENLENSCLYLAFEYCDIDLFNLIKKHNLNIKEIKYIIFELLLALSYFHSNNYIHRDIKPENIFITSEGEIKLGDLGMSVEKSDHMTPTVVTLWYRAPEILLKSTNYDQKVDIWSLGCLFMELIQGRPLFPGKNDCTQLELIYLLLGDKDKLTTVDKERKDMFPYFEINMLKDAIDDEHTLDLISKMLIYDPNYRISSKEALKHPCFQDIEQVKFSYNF
Sequence of Protein kinase 7 (PK7), Plasmodium falciparum 3D7 (PF3D7_0213400) (Q7YTF7 1-343): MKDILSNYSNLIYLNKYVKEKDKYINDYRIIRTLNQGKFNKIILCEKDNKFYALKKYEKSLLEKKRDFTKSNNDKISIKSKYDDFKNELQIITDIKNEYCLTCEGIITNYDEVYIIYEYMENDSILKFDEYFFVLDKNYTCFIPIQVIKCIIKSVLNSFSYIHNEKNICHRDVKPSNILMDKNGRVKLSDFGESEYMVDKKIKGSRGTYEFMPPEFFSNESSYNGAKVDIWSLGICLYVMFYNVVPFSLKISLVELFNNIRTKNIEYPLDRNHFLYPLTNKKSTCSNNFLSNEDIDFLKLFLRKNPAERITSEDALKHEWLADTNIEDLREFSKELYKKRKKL
Sequence of L-lactate dehydrogenase (Plasmodium falciparum (isolate CDC / Honduras)) (Q27743 whole entry, looked up): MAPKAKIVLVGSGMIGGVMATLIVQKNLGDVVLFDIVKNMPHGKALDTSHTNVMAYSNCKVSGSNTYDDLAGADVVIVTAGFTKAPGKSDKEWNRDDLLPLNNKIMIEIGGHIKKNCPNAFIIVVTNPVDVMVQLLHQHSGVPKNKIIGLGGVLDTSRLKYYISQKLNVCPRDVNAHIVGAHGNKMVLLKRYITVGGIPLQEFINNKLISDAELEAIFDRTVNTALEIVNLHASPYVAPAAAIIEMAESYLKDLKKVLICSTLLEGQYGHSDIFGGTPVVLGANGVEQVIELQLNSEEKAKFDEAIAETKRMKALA
Sequence of Calcium-dependent protein kinase 1 (Plasmodium falciparum (isolate 3D7)) (P62344 whole entry, looked up): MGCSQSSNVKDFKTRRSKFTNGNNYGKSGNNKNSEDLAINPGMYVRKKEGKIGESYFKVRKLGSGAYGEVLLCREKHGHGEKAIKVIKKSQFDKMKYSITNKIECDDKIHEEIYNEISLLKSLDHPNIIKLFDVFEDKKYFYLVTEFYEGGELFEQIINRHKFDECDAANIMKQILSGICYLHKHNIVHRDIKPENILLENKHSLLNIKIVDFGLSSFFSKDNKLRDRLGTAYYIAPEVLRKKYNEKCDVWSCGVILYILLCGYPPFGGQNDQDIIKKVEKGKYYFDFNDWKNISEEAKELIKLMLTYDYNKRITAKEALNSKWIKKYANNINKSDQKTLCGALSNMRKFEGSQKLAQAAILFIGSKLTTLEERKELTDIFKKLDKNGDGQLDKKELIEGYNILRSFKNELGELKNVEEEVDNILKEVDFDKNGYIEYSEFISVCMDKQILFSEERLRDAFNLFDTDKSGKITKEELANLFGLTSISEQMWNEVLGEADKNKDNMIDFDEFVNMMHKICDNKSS

Fc1ccc2c(NN=Cc3ccccc3)ccnc2c1
active: growth inhibition [1] 99% | growth inhibition [4] 100%
inactive: inhibition [2] 1% | inhibition [3] 2% | outcome [5] | outcome [6] | outcome [7] | outcome [8]

Cc1ccc(F)c(CN2CCC(N3CC(c4ccccc4)(c4ccccc4)OC3=O)CC2)c1Cl
inactive: inhibition [2] 11% | inhibition [3] -4% | outcome [5] | outcome [6] | outcome [7] | outcome [8]
active: growth inhibition [1] 89% | growth inhibition [4] 95%

Cc1cc(Cl)ccc1OC(C)C(=O)N1CCc2ccccc21 (stereo not given)
inactive: inhibition [2] 8% | inhibition [3] -2% | outcome [5] | outcome [6] | outcome [7] | outcome [8]
active: growth inhibition [1] 78% | growth inhibition [4] 94%

Cc1ccc(Nc2ccnc3cc(-c4nccs4)ccc23)cc1C(O)c1ccccc1 (stereo not given)
inactive: inhibition [2] 23% | inhibition [3] -8% | outcome [5] | outcome [6] | outcome [7] | outcome [8]
active: growth inhibition [1] 83% | growth inhibition [4] 85%

O=C(Cn1c(=O)oc2ccccc21)N1CCC(n2c(=O)n(CCCN3CCOCC3)c3ccccc32)CC1
active: growth inhibition [1] 101% | growth inhibition [4] 99%
inactive: inhibition [2] 11% | inhibition [3] 5% | outcome [5] | outcome [6] | outcome [7] | outcome [8]

Cc1c(CCNC(=O)CCCN2CC(C)CC(C)C2)c2ccccc2n1C (stereo not given)
active: growth inhibition [1] 100% | growth inhibition [4] 87%
inactive: inhibition [2] 8% | inhibition [3] -9% | outcome [5] | outcome [6] | outcome [7] | outcome [8]

COc1cc(C2=NN(S(=O)(=O)c3c(C)cc(C)cc3C)CCCC2)ccc1Cl
active: growth inhibition [1] 76% | growth inhibition [4] 85%
inactive: inhibition [2] 9% | inhibition [3] 1% | outcome [5] | outcome [6] | outcome [7] | outcome [8]

OC(CNc1ccnc(Nc2ccc(Cl)cc2)n1)c1cccc(C(F)(F)F)c1 (stereo not given)
inactive: inhibition [2] 9% | inhibition [3] 4% | outcome [5] | outcome [6] | outcome [7] | outcome [8]
active: growth inhibition [1] 84% | growth inhibition [4] 101%

COc1ccc2nc(C)cc(NN=Cc3ccc([N+](=O)[O-])cc3)c2c1
inactive: inhibition [2] -3% | inhibition [3] -5% | outcome [5] | outcome [6] | outcome [7] | outcome [8]
active: growth inhibition [1] 70% | growth inhibition [4] 103%

CCCCN1CC[C@@H](CCC(O)c2ccnc3ccc(OCCC(C)C)cc23)[C@@H](CC)C1 (stereo not given in full)
inactive: inhibition [2] 22% | inhibition [3] 2% | outcome [5] | outcome [6] | outcome [7] | outcome [8]
active: growth inhibition [1] 90% | growth inhibition [4] 94%

CCOC(=O)C(=CNc1ccc(Cc2cnc(N)nc2N)cc1CC)C(=O)OCC
active: growth inhibition [4] 87%
inactive: growth inhibition [1] 7% | inhibition [2] 47% | inhibition [3] 1% | outcome [5] | outcome [6] | outcome [7] | outcome [8]

Cc1ccc(NC(=O)c2c(C)noc2-c2snnc2C)cc1
inactive: inhibition [2] 1% | inhibition [3] 3% | outcome [5] | outcome [6] | outcome [7] | outcome [8]
active: growth inhibition [1] 71% | growth inhibition [4] 92%

OCCCCCCNc1ccnc2[nH]c3ccc(I)cc3c12
inactive: inhibition [2] 27% | inhibition [3] -4% | outcome [5] | outcome [6] | outcome [7] | outcome [8]
active: growth inhibition [1] 61% | growth inhibition [4] 100%

COc1ccc(C2CC(c3cccs3)=NN2C(=O)COc2cccc3c2CCCC3O)cc1OC (stereo not given)
inactive: inhibition [2] 5% | inhibition [3] 3% | outcome [5] | outcome [6] | outcome [7] | outcome [8]
active: growth inhibition [1] 62% | growth inhibition [4] 93%

CCC(C(=O)Nc1ccccc1)n1nc(-c2ccc(C)c(S(=O)(=O)N3CCCCC3)c2)ccc1=O (stereo not given)
inactive: inhibition [2] -2% | inhibition [3] 4% | outcome [5] | outcome [6] | outcome [7] | outcome [8]
active: growth inhibition [1] 67% | growth inhibition [4] 85%

COc1ccc(-c2cnc(N)c(-c3ccc(O)c(OC)c3)c2)cn1
active: growth inhibition [1] 98% | growth inhibition [4] 97%
inactive: inhibition [2] 23% | inhibition [3] -1% | outcome [5] | outcome [6] | outcome [7] | outcome [8]

O=C(NC1CC1)c1ccc(N2CCC(COc3cccc(F)c3)CC2)nc1
inactive: inhibition [2] 0% | inhibition [3] 4% | outcome [5] | outcome [6] | outcome [7] | outcome [8]
active: growth inhibition [1] 88% | growth inhibition [4] 89%

Cc1ccc(CN(Cc2ccc(C(=O)N(C)C)cc2)Cc2ccc3c(c2)OCCO3)cc1C
inactive: inhibition [2] 10% | inhibition [3] 0% | outcome [5] | outcome [6] | outcome [7] | outcome [8]
active: growth inhibition [1] 87% | growth inhibition [4] 91%

Cc1cc(CN2CC[C@H](NC(=O)c3ccc(Cl)c(Cl)c3)C2)ccc1OCCCN(C)C
inactive: growth inhibition [1] 35% | inhibition [2] 41% | inhibition [3] 0% | outcome [5] | outcome [6] | outcome [7] | outcome [8]
active: growth inhibition [4] 99%

O=C(NC1CCCCC1)N(Cc1ccc(-c2ccc(CNC3CCCC3)cc2)cc1)C1CCN(Cc2ccccc2)CC1
active: growth inhibition [1] 86% | growth inhibition [4] 99%
inactive: inhibition [2] 31% | inhibition [3] 3% | outcome [5] | outcome [6] | outcome [7] | outcome [8]

CS(=O)(=O)c1ccc2nc(-c3cc(-c4cccc(F)c4)cnc3N)[nH]c2c1
active: growth inhibition [1] 71% | growth inhibition [4] 102%
inactive: inhibition [2] 33% | inhibition [3] 4% | outcome [5] | outcome [6] | outcome [7] | outcome [8]

COc1ccc(NC(=O)/C=C/c2ccccc2Cl)cc1OCCN1CCC(N2CCN(C)CC2)CC1
inactive: growth inhibition [1] 49% | inhibition [2] 19% | inhibition [3] 5% | outcome [5] | outcome [6] | outcome [7] | outcome [8]
active: growth inhibition [4] 102%

Cc1nc(N)nc(N)c1-c1ccc(Br)cc1
inactive: growth inhibition [1] 1% | inhibition [2] 46% | inhibition [3] 3% | outcome [5] | outcome [6] | outcome [7] | outcome [8]
active: growth inhibition [4] 98%

CC(=O)Nc1ccc2[nH]cc(C3CCN(CCC4CCN(C(=O)/C=C/c5ccc(Cl)c(Cl)c5)CC4)CC3)c2c1
inactive: growth inhibition [1] 7% | inhibition [2] 13% | inhibition [3] 4% | outcome [5] | outcome [6] | outcome [7] | outcome [8]
active: growth inhibition [4] 95%

COc1ccc(C=C2SC(=N)N(c3ccccc3OC)C2=O)cc1
inactive: inhibition [2] 47% | inhibition [3] 3% | outcome [5] | outcome [6] | outcome [7] | outcome [8]
active: growth inhibition [1] 95% | growth inhibition [4] 97%

N#Cc1ccccc1S(=O)(=O)N1CCCC(CNC(=O)[C@H](CC2CCCCC2)NC(=O)c2cc3ccccc3s2)C1 (stereo not given in full)
active: growth inhibition [1] 92% | growth inhibition [4] 97%
inactive: inhibition [2] 9% | inhibition [3] -2% | outcome [5] | outcome [6] | outcome [7] | outcome [8]

O=C(NCCN1CCCCC1)c1cc2cc(-c3ccccc3)ccc2n1S(=O)(=O)c1ccccc1
active: growth inhibition [4] 90%
inactive: growth inhibition [1] -1% | inhibition [2] 15% | inhibition [3] 2% | outcome [5] | outcome [6] | outcome [7] | outcome [8]

CCS(=O)(=O)Nc1ccc2[nH]cc(C3CCN(CCC4CCN(C(=O)/C=C/c5ccc(Cl)c(Cl)c5)CC4)CC3)c2c1
inactive: inhibition [2] 34% | inhibition [3] -2% | outcome [5] | outcome [6] | outcome [7] | outcome [8]
active: growth inhibition [1] 94% | growth inhibition [4] 99%

CC(=O)c1ccc2cc(C(=O)NC3CCC(CCN4CCc5ccc(-c6noc(C)n6)cc5CC4)CC3)[nH]c2c1 (stereo not given)
active: growth inhibition [4] 81%
inactive: growth inhibition [1] 45% | inhibition [2] 28% | inhibition [3] 0% | outcome [5] | outcome [6] | outcome [7] | outcome [8]

Cc1ccc(OCC2CCN(c3ncc(C(=O)NC4CC4)cc3Cl)CC2)cc1
inactive: inhibition [2] 2% | inhibition [3] 0% | outcome [5] | outcome [6] | outcome [7] | outcome [8]
active: growth inhibition [1] 72% | growth inhibition [4] 88%

NC(=O)Nc1ccc2c(Nc3ccc(OCc4ccccc4)cc3)ncnc2c1
active: growth inhibition [4] 84%
inactive: growth inhibition [1] 20% | inhibition [2] -1% | inhibition [3] 3% | outcome [5] | outcome [6] | outcome [7] | outcome [8]

COc1cc2ccccc2c(CNCCCCCCNCc2c(OC)c(OC)cc3ccccc23)c1OC
active: growth inhibition [1] 89% | inhibition [2] 100% | growth inhibition [4] 95%
inactive: inhibition [3] -4% | outcome [5] | outcome [6] | outcome [7] | outcome [8]

Cc1cccc(Cl)c1Nc1nnc(-c2cccc(C(=O)NC[C@@H]3CC[C@H]4C[C@@H]3C4(C)C)c2)o1
active: growth inhibition [1] 69% | growth inhibition [4] 85%
inactive: inhibition [2] 2% | inhibition [3] -3% | outcome [5] | outcome [6] | outcome [7] | outcome [8]

Cc1cnc(C(=O)Nc2ccc(-c3cccc(-c4nc5ccccc5[nH]4)c3)cc2)cn1
active: inhibition [2] 77% | growth inhibition [4] 93%
inactive: growth inhibition [1] 8% | inhibition [3] -3% | outcome [5] | outcome [6] | outcome [7] | outcome [8]

CC(C)(C)c1ccc2nc(-c3ccc(/C=C/C(=O)NCc4cccc(C(F)(F)F)c4)cc3)[nH]c2c1
inactive: growth inhibition [1] 11% | inhibition [2] 31% | inhibition [3] -16% | outcome [5] | outcome [6] | outcome [7] | outcome [8]
active: growth inhibition [4] 93%

Oc1ccc(-c2nc3c4cc(I)ccc4c4ccc(I)cc4c3[nH]2)cc1
inactive: inhibition [2] -3% | inhibition [3] 2% | outcome [5] | outcome [6] | outcome [7] | outcome [8]
active: growth inhibition [1] 51% | growth inhibition [4] 98%

Brc1cc(Br)c2c(c1)C(NCCCNc1nc3ncccc3[nH]1)CCN2 (stereo not given)
active: growth inhibition [1] 83% | growth inhibition [4] 99%
inactive: inhibition [2] 5% | inhibition [3] 1% | outcome [5] | outcome [6] | outcome [7] | outcome [8]

Cc1cccc2[nH]c(-c3cccc(-c4ccc(NC(=O)CCc5cnc[nH]5)cc4)c3)nc12
active: growth inhibition [1] 92% | growth inhibition [4] 102%
inactive: inhibition [2] 3% | inhibition [3] 6% | outcome [5] | outcome [6] | outcome [7] | outcome [8]

Oc1ccc(CCNCCCCCCNCCc2ccc(Br)cc2)cc1O
inactive: growth inhibition [1] 5% | inhibition [2] 2% | inhibition [3] -2% | outcome [5] | outcome [6] | outcome [7] | outcome [8]
active: growth inhibition [4] 99%

CN1CCN(c2ccnc3cc4c(cc23)N(Cc2ccccc2)CC4)CC1
inactive: growth inhibition [1] 27% | inhibition [2] -2% | inhibition [3] -3% | outcome [5] | outcome [6] | outcome [7] | outcome [8]
active: growth inhibition [4] 94%
